High-throughput results from PubChem BioAssay.
The list is not random: actives were taken first. Their share in the collection is about 4.2%.
uPA generation – qHTS for Inhibitors of Cell Surface uPA Generation | cell surface uPA generation assay, qHTS | Potency, µM (titrated, usually from 38.3 µM), hits mostly inhibitors | 330,000 compounds, 0.31% hits | AID 540303, 2011; active = well fitted inhibition curve with a large enough effect; inconclusive = small, poorly fitted or top-dose-only effect; inactive = no such curve, though single readings can be large or run the other way; tested in mouse RAW 264.7 cells; note: nearly all actives have a fitted effect of over 55% in size
Sfp PPTase inh – qHTS Assay for Inhibitors of Bacillus subtilis Sfp phosphopantetheinyl transferase (PPTase); 4'-phosphopantetheinyl transferase ffp (Bacillus subtilis), Q9F4F7; Biochemical Sfp PPTase activity, qHTS; Potency, µM, hits mostly inhibitors; 310,000 compounds, 3.5% hits; AID 1490, 2009;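 note: the enzyme is Sfp with the accession as filed and its product quenches rhodamine fluorescence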
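Buffer: 50 mM Hepes-Na pH 7.6, 10 mM MgCl2, 0.01% Nonidet P-40, 0.01% BSA. Enzyme 15 nM, pre-exposed to compound 15 min; substrates then added and fluorescence change tracked over 30 min.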
ClpP mod – qHTS Assay for Activators of ClpP; ATP-dependent Clp protease proteolytic subunit (Bacillus subtilis (strain 168)), P80244; purified B. subtilis ClpP, FRET peptide cleavage, 20 min; Potency, µM (titrated, usually from 57.5 µM); 340,000 compounds, 1.9% hits; AID 651965, 2013; active = well fitted falling curve with a large enough effect; inconclusive = small, poorly fitted or top-dose-only effect; inactive = no such curve, though single readings can be large or run the other way; note: the source files actives as falling curves though it sought activators and does not explain the sign; nearly all actives have a fitted effect of over 65% in size
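ClpP 10 microg/mL final, pH 8 Tris/KCl buffer with BSA, glycerol, Tween-20; compound pinned in; FRET-FV substrate; RT 20 min; Ex320/Em430; ΔFRET vs ADEP 5.8 microM, DMSO, no enzyme.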
TCR activator – Activators of T cell receptors: qHTS campaign; 330,000 tested, under 10 active; Potency, µM (top dose mostly 9.22 µM), most hits filed as activators; AID 504894, 2011; primary human leukocytes, anti-CD3, IL-2 HTRF, 48 h
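Using a-CD3 beads without co-stimulation, primary human leukocytes were exposed to compounds for 48 hr. An HTRF IL-2 kit measured the cytokine, with europium-to-d2 energy transfer producing emission at 665nm upon 320nm excitation.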
Of the large screens only hits and unclear results are named; the others gave an inactive call. Unless noted, calls come from the whole dose curve; as a rule, active = well fitted curve in the direction sought with a large enough effect; inconclusive = small, poorly fitted or top-dose-only effect, or another doubt; inactive = no such curve, though single readings can be large; an effect the other way counts as inactive or inconclusive.

CCN(CC)C(=O)c1ccc2nc(-c3ccccc3)c(-c3ccccc3)nc2c1	ClpP mod 25.1µM
COc1cc2[nH]c(=O)n(CCC(=O)N3CCC(N4CCCCC4)CC3)c(=O)c2cc1OC	ClpP mod 32µM
O=C(O)c1ccc(-n2cc(-c3cc4ccccc4oc3=O)[nH]c2=S)cc1	Sfp PPTase inh 3.2µM (no result: ClpP mod)
CC(=O)C1=C(C)NC(SCc2ccc(C#N)cc2)=C(C#N)C1c1ccco1 (configuration not stated)	Sfp PPTase inh inconclusive
COc1ccc(-c2nc(CSCC(=O)NCCC(C)C)c(C)o2)cc1OC	ClpP mod 28µM (no result: uPA generation, Sfp PPTase inh, TCR activator)
Cc1nc2cc(NC(=O)Nc3nccs3)ccc2n1C	uPA generation inconclusive, Sfp PPTase inh inconclusive (no result: TCR activator)
C=CCn1c(-c2ccoc2)n[nH]c1=S	ClpP mod 32µM
Cc1c(NC(=S)/C=C2\N(C)c3ccccc3C2(C)C)c(=O)n(-c2ccccc2)n1C	Sfp PPTase inh 50µM (no result: uPA generation)
COc1cc2[nH]c(=O)n(CCC(=O)NCCC(C)C)c(=O)c2cc1OC	ClpP mod 20µM (no result: TCR activator)
O=C(CSc1nc(-c2ccccc2)c(-c2ccccc2)[nH]1)Nc1ccc2c(c1)OCO2	ClpP mod 25µM
Cc1cc(C(=O)Nc2c(F)cc(F)cc2Br)cs1	none
CCC(=O)Nc1nc(=S)ss1	Sfp PPTase inh 10µM
CC(=O)Nc1ccc(NC(=O)C(C)OC(=O)c2cccc(S(=O)(=O)N3CCCC3)c2)cc1 (configuration not stated)	none (no result: Sfp PPTase inh)
N#Cc1c(SCC(=O)Nc2cccc(C(F)(F)F)c2)sc2c(O)cc(=O)[nH]c12	Sfp PPTase inh 40µM (no result: ClpP mod)
COc1ccc(/C=C/C(=O)NCc2ccccn2)cc1	ClpP mod 25.1µM
O=C(/C=C\c1ccc2c(c1)OCO2)NC1CC(=O)N(c2ccccc2)C1 (configuration not stated)	none (no result: uPA generation, Sfp PPTase inh, TCR activator)
CCOC(=O)c1cc2c(C)n(-c3ccc(C)cc3)c(C)c2ccc1=O	none
COc1cc2c(cc1NC(=O)Nc1cccc(C)c1)oc1ccccc12	ClpP mod 28µM
CCc1nc2c(OCc3cc(Cl)cc(Cl)c3)cccn2c1N(C)C(=O)c1ccccc1F	none (no result: uPA generation, Sfp PPTase inh, TCR activator)
Cc1ccccc1-c1cncnc1NCc1cccs1	none (no result: uPA generation, ClpP mod, TCR activator)
N#Cc1nc(COc2ccccc2)oc1N1CCN(Cc2ccccc2)CC1	none
O=C(NC1CCN(S(=O)(=O)c2cccc(Cl)c2)CC1)C1CCCCC1	none (no result: ClpP mod)
CCOC(=O)c1sc(NC(=O)CSc2nnc(-c3ccco3)n2CC)c(C(=O)OCC)c1C	Sfp PPTase inh 25.1µM
CCCn1c(SCN2C(=O)c3ccccc3C2=O)nc2cc(Cl)ccc2c1=O	ClpP mod 25µM
CC(C)C1NC2(C(=O)c3ccccc3C2=O)C2C(=O)N(c3ccc(F)cc3)C(=O)C12 (configuration not stated)	Sfp PPTase inh 25µM
Cc1ccc2scc(N3CCCC(C)C3)c(=O)c2c1 (configuration not stated)	none (no result: uPA generation, Sfp PPTase inh, TCR activator)
CCn1nc(C)c2c(-c3ccccc3)cc(=O)n(C(C)C(=O)NCCc3ccc(Cl)cc3)c21 (configuration not stated)	none (no result: uPA generation, Sfp PPTase inh, TCR activator)
S=c1[nH]c(=S)c2[nH]cnc2[nH]1	none (no result: uPA generation, Sfp PPTase inh, TCR activator)
Cc1ccc(C)c(NC(=O)CN(C)C(=O)c2ccc3[nH]c4c(c3c2)CC(C)CC4)c1 (configuration not stated)	none (no result: Sfp PPTase inh)
COc1cc2c(cc1NC(=O)CSc1nc3cc(Cl)ccc3s1)oc1ccccc12	Sfp PPTase inh inconclusive, ClpP mod 5.6µM
CCN(CC(=O)Nc1ccccc1C(F)(F)F)C(=O)CCc1nc2sc3c(c2c(=O)[nH]1)CCCC3	ClpP mod 16µM (no result: Sfp PPTase inh)
O=C(NC(=S)Nc1ccccc1[N+](=O)[O-])c1ccccc1Cl	none (no result: ClpP mod)
CC1=[N+](C)c2c(ccc3cccnc23)C1(C)C	Sfp PPTase inh 11µM (no result: ClpP mod)
O=C(O)CCc1nn2c3ccccc3n(CC(=O)c3ccccc3)c2nc1=O	ClpP mod 32µM (no result: uPA generation, TCR activator)
COc1cccc(NC(=O)Cn2c(=O)oc3ccccc32)c1	none (no result: uPA generation)
COc1ccc(Cn2c(CO)cnc2SCc2ccc(F)cc2)cc1	none (no result: uPA generation, Sfp PPTase inh, TCR activator)
COc1ccc(N2CCN(C(CNC(=O)c3cccs3)c3ccco3)CC2)cc1 (configuration not stated)	ClpP mod 16µM (no result: Sfp PPTase inh)
COc1cccc(NC(=O)C(OC(=O)/C=C/c2ccc3c(c2)OCO3)c2ccccc2)c1 (configuration not stated)	ClpP mod 32µM
O=C(Nc1ccc(F)cc1)N(Cc1cccs1)Cc1cc2cc3c(cc2[nH]c1=O)OCO3	ClpP mod 32µM
CCC1CCc2sc(C(=O)O)cc2C1 (configuration not stated)	none
COc1ccc(-c2cc3nc(C)c(CCC(=O)NCc4ccccc4Cl)c(C)n3n2)c(OC)c1	none (no result: uPA generation, Sfp PPTase inh, TCR activator)
COc1cc(CN2CCN(CCc3ccccc3)C(CCO)C2)cc(OC)c1 (configuration not stated)	ClpP mod 32µM
CCOCCn1c(N2CCCC2)nc2c1c(=O)[nH]c(=O)n2C	Sfp PPTase inh 40µM
O=C1C(c2ccccc2)SC(=Nc2ccccc2)N1S(=O)(=O)c1ccccc1 (configuration not stated)	Sfp PPTase inh 13µM
O=C(Nc1ccc(Cl)cc1)C1CCN(c2nc3ccccc3nc2C(F)(F)F)CC1	none (no result: uPA generation, Sfp PPTase inh, TCR activator)
CCOC(=O)c1sc(NC(=O)C2CC2)cc1C	none
Cc1ccc(NC(=S)Nc2cccc(-c3n[nH]c(=S)o3)c2)cc1	Sfp PPTase inh 50µM (no result: ClpP mod)
CN1CC(O)C2=CC(=O)C(=O)C=C21 (configuration not stated)	Sfp PPTase inh 5.6µM (no result: uPA generation, ClpP mod, TCR activator)
Cc1ccc(-n2ncc(C(=O)NCc3ccccn3)c2C2CCN(C(=O)OC(C)(C)C)CC2)cc1C	none (no result: uPA generation, Sfp PPTase inh, TCR activator)
Cc1ccc(/C=N/N2CCN(C3c4ccccc4-c4ccccc43)CC2)o1	Sfp PPTase inh 18µM
CSC1=NC(C)(C)C=C(/C=C/c2ccc(Cl)cc2)N1	Sfp PPTase inh 40µM (no result: ClpP mod)
COCC(C)n1c(SCC(=O)N2CCCCC2)nc2ccccc2c1=O (configuration not stated)	none
CCC(C)OC(=O)c1[nH]c2c(c1C)C(=O)CC(c1ccc(N(C)C)cc1)C2 (configuration not stated)	uPA generation 10µM
Cc1ccc(NC(=O)N2CCN(C(=O)c3nsc4ccccc34)CC2)cc1C	none (no result: uPA generation, Sfp PPTase inh, TCR activator)
CCCCNCCOCCOc1ccc(F)cc1	ClpP mod 3.2µM
CCOC(=O)c1c(C)n(OCc2ccccc2)c2ccc3c(no[n+]3[O-])c12	Sfp PPTase inh 79µM
CC(=O)Oc1c(Br)cc(N(C(C)=O)S(=O)(=O)c2ccccc2)c2ccccc12	uPA generation inconclusive, Sfp PPTase inh 35µM
CC1CCCC2(C1)NC(=S)c1c(sc3c1CCCC3)N2 (configuration not stated)	Sfp PPTase inh 6.3µM
COc1ccc(NC(=S)N2CCN(C(=O)c3ccco3)CC2)c(OC)c1	Sfp PPTase inh 39.8µM
Cn1cccc1CC(=O)N/N=C/C=C/c1ccco1	Sfp PPTase inh 14µM
CN(C)c1ccc(/C=C/c2c[n+](C)cc3ccccc23)cc1	none (no result: uPA generation, Sfp PPTase inh, TCR activator)
CCOc1ccc(CC(=O)Nc2sc(Cc3ccccc3)c(C)c2C(N)=O)cc1OCC	Sfp PPTase inh 20µM
Cc1ccc(N2CCN(c3ccc(NC(=O)CCC(=O)O)cc3)CC2)cc1	none
COc1cccc(/C=N/NC(=O)CCc2n[nH]c(=O)[nH]c2=O)c1O	ClpP mod 10µM
